# Experimental data as given in PubChem BioAssay AID1159580 (chemical genetic matrix, 2015).
# Screen size: about 5,500 compounds; about 2,000 (36%) were called active. About 18% were inconclusive and are not listed. The list shows a part of the results. Unmarked numbers belong to inactive results. No stated cut-off is given here; in the data, active means normalized growth mostly below about 0.91 (no sharp cut-off); inconclusive means no clear call, values can overlap the other calls; inactive means mostly above about 0.92.
# Test: chemical genetic growth profiling, strain panel (AID 1159580);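 further: tested at 20 µM; growth read once vehicle control cultures reached saturation at 30 °C; 1 = growth at the plate median or of vehicle wells; lower values mean less growth of the strain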
# Settings: S. cerevisiae deletion strains, growth OD
# [1] = locus YAL013W, strain DEP1, hits give low values
# [2] = locus YAL040C, strain CLN3, hits give low values
# [3] = locus YCL061C, strain MRC1 (second series), hits give low values
# [4] = locus YDR363W, strain ESC2, hits give low values
# [5] = locus YER002W, strain NOP16, hits give low values
# [6] = locus YGR078C, strain PAC10, hits give low values
# [7] = locus YMR263W, strain SAP30, hits give low values
# [8] = locus YMR307W, strain GAS1, hits give low values
# [9] = locus YNL175C, strain NOP13, hits give low values
# [10] = locus YNL197C, strain WHI3, hits give low values
# [11] = locus YNL224C, strain SQS1, hits give low values
# [12] = locus YOR083W, strain WHI5 (second series), hits give low values
smiles,measurement,setting,value
Cc1ccccc1N1CCN(S(=O)(=O)C[C@]23CCC(CC2NC(=O)[C@@H](N)CCS(C)(=O)=O)C3(C)C)CC1 (stereo partly specified),normalized growth,[1],0.995
same,normalized growth,[2],1.01
same,normalized growth,[3],1
same,normalized growth,[4],1
same,normalized growth,[5],1.04
same,normalized growth,[6],0.999
same,normalized growth,"locus YGR229C, strain SMI1, hits give low values",1
same,normalized growth,[7],0.995
same,normalized growth,[8],0.99
same,normalized growth,[9],1.01
same,normalized growth,[10],1.01
same,normalized growth,[11],1.01
same,normalized growth,"locus YNL322C, strain KRE1, hits give low values",0.99
same,normalized growth,[12],1.04
CCCN(CCC)C1Cc2cc(OC)c(OC)cc2C1,normalized growth,[1],0.961
same,normalized growth,[2],1.05
same,normalized growth,[3],0.988
same,normalized growth,[4],0.974
same,normalized growth,[5],1.04
same,normalized growth,[7],0.985
same,normalized growth,[8],0.995
same,normalized growth,[9],1.02
same,normalized growth,[10],0.983
same,normalized growth,[11],0.994
same,normalized growth,[12],0.995
Clc1ccc(C(Cn2ccnc2)OCc2ccsc2Cl)c(Cl)c1 (stereo unspecified),normalized growth,"locus YAL021C, strain ccr4, hits give low values",0.0615 (active)
same,normalized growth,"locus YAL026C, strain drs2, hits give low values",0.0595 (active)
same,normalized growth,"locus YAL030W, strain snc1, hits give low values",0.058 (active)
same,normalized growth,"locus YBL061C, strain skt5, hits give low values",0.0605 (active)
same,normalized growth,"locus YBR009C, strain hhf1, hits give low values",0.0623 (active)
same,normalized growth,"locus YBR023C, strain chs3, hits give low values",0.0625 (active)
same,normalized growth,"locus YBR171W, strain sec66, hits give low values",0.077 (active)
same,normalized growth,"locus YBR231C, strain swc5, hits give low values",0.0613 (active)
same,normalized growth,"locus YBR279W, strain paf1, hits give low values",0.0605 (active)
same,normalized growth,"locus YCL011C, strain gbp2, hits give low values",0.0554 (active)
same,normalized growth,"locus YCL016C, strain dcc1, hits give low values",0.0612 (active)
same,normalized growth,"locus YCL061C, strain MRC1, hits give low values",0.0623 (active)
same,normalized growth,"locus YCL069W, strain vba3, hits give low values",0.0601 (active)
same,normalized growth,"locus YCR088W, strain abp1, hits give low values",0.0619 (active)
same,normalized growth,"locus YDL005C, strain med2, hits give low values",0.0727 (active)
same,normalized growth,"locus YDL040C, strain nat1, hits give low values",0.0591 (active)
same,normalized growth,"locus YDR001C, strain nth1, hits give low values",0.0593 (active)
same,normalized growth,"locus YDR069C, strain doa4, hits give low values",0.0605 (active)
same,normalized growth,"locus YDR137W, strain rgp1, hits give low values",0.0897 (active)
same,normalized growth,"locus YDR159W, strain sac3, hits give low values",0.0897 (active)
same,normalized growth,"locus YDR195W, strain ref2",0.109 (active)
same,normalized growth,"locus YDR297W, strain sur2, hits give low values",0.0576 (active)
same,normalized growth,"locus YDR334W, strain swr1, hits give low values",0.0622 (active)
same,normalized growth,"locus YDR335W, strain msn5, hits give low values",0.0604 (active)
same,normalized growth,"locus YDR392W, strain spt3, hits give low values",0.0929 (active)
same,normalized growth,"locus YEL003W, strain gim4, hits give low values",0.0528 (active)
same,normalized growth,"locus YEL037C, strain rad23, hits give low values",0.0589 (active)
same,normalized growth,"locus YEL061C, strain CIN8 (second series), hits give low values",0.0607 (active)
same,normalized growth,"locus YER015W, strain faa2, hits give low values",0.0602 (active)
same,normalized growth,"locus YER016W, strain bim1, hits give low values",0.0611 (active)
same,normalized growth,"locus YER111C, strain swi4, hits give low values",0.0729 (active)
same,normalized growth,"locus YER155C, strain BEM2 (second series), hits give low values",0.0863 (active)
same,normalized growth,"locus YFR010W, strain ubp6, hits give low values",0.0638 (active)
same,normalized growth,"locus YGL167C, strain pmr1, hits give low values",0.0775 (active)
same,normalized growth,"locus YGL173C, strain kem1, hits give low values",0.0679 (active)
same,normalized growth,"locus YGL227W, strain vid30, hits give low values",0.0627 (active)
same,normalized growth,"locus YGL240W, strain doc1, hits give low values",0.0751 (active)
same,normalized growth,"locus YGL253W, strain hxk2, hits give low values",0.0532 (active)
same,normalized growth,"locus YHR013C, strain ard1, hits give low values",0.116 (active)
same,normalized growth,"locus YHR027C, strain rpn1, hits give low values",0.0631 (active)
same,normalized growth,"locus YHR030C, strain SLT2, hits give low values",0.1 (active)
same,normalized growth,"locus YHR079C, strain IRE1, hits give low values",0.111 (active)
same,normalized growth,"locus YHR142W, strain chs7, hits give low values",0.0682 (active)
same,normalized growth,"locus YJL092W, strain hpr5, hits give low values",0.058 (active)
same,normalized growth,"locus YJL095W, strain BCK1 (second series), hits give low values",0.0564 (active)
same,normalized growth,"locus YJL095W, strain BCK1, hits give low values",0.131 (active)
same,normalized growth,"locus YJL115W, strain asf1, hits give low values",0.0715 (active)
same,normalized growth,"locus YJL129C, strain trk1, hits give low values",0.0844 (active)
same,normalized growth,"locus YJL154C, strain vps35, hits give low values",0.0606 (active)
same,normalized growth,"locus YJL164C, strain tpk1, hits give low values",0.0589 (active)
same,normalized growth,"locus YJL166W, strain qcr8, hits give low values",0.0614 (active)
same,normalized growth,"locus YJL187C, strain SWE1, hits give low values",0.058 (active)
same,normalized growth,"locus YJR066W, strain TOR1, hits give low values",-0.00364 (active)
same,normalized growth,"locus YKL160W, strain elf1, hits give low values",0.0664 (active)
same,normalized growth,"locus YKR026C, strain gcn3, hits give low values",0.0641 (active)
same,normalized growth,"locus YKR091W, strain srl3, hits give low values",0.0588 (active)
same,normalized growth,"locus YLL001W, strain dnm1, hits give low values",0.0592 (active)
same,normalized growth,"locus YLL026W, hits give low values",0.0585 (active)
same,normalized growth,"locus YLL041C, strain sdh2, hits give low values",0.0592 (active)
same,normalized growth,"locus YLR027C, strain aat2, hits give low values",0.0566 (active)
same,normalized growth,"locus YLR113W, strain HOG1, hits give low values",0.175 (active)
same,normalized growth,"locus YLR221C, strain rsa3, hits give low values",0.0562 (active)
same,normalized growth,"locus YLR258W, strain gsy2, hits give low values",0.0592 (active)
same,normalized growth,"locus YLR262C, strain YPT6 (second series), hits give low values",0.0854 (active)
same,normalized growth,"locus YLR320W, strain mms22, hits give low values",0.083 (active)
same,normalized growth,"locus YLR342W, strain FKS1, hits give low values",0.063 (active)
same,normalized growth,"locus YLR357W, strain rsc2, hits give low values",0.114 (active)
same,normalized growth,"locus YLR370C, strain arc18, hits give low values",0.0594 (active)
same,normalized growth,"locus YLR384C, strain iki3, hits give low values",0.0608 (active)
same,normalized growth,"locus YML120C, strain ndi1, hits give low values",0.0591 (active)
same,normalized growth,"locus YMR058W, strain fet3, hits give low values",0.0582 (active)
same,normalized growth,"locus YMR125W, strain sto1, hits give low values",0.0724 (active)
same,normalized growth,"locus YMR129W, hits give low values",0.057 (active)
same,normalized growth,"locus YMR205C, strain PFK2, hits give low values",0.0885 (active)
same,normalized growth,"locus YMR231W, strain pep5, hits give low values",0.0835 (active)
same,normalized growth,"locus YNL071W, strain lat1, hits give low values",0.0601 (active)
same,normalized growth,"locus YNL183C, strain NPR1, hits give low values",-4.4e-05 (active)
same,normalized growth,"locus YNL209W, strain ssb2, hits give low values",0.0596 (active)
same,normalized growth,"locus YNL248C, strain rpa49, hits give low values",0.0715 (active)
same,normalized growth,"locus YNL322C, strain KRE1 (second series), hits give low values",0.0708 (active)
same,normalized growth,"locus YNR049C, strain mso1, hits give low values",0.0574 (active)
same,normalized growth,"locus YOR001W, strain rrp6, hits give low values",0.0652 (active)
same,normalized growth,"locus YOR070C, strain gyp1, hits give low values",0.0829 (active)
same,normalized growth,"locus YOR080W, strain dia2, hits give low values",0.0656 (active)
same,normalized growth,"locus YOR083W, strain WHI5, hits give low values",0.0618 (active)
same,normalized growth,"locus YOR106W, strain vam3, hits give low values",0.0631 (active)
same,normalized growth,"locus YOR231W, strain MKK1, hits give low values",0.107 (active)
same,normalized growth,"locus YOR265W, strain rbl2, hits give low values",0.0575 (active)
same,normalized growth,"locus YOR270C, strain vph1, hits give low values",0.0903 (active)
same,normalized growth,"locus YOR290C, strain snf2, hits give low values",0.074 (active)
same,normalized growth,"locus YPL051W, strain arl3, hits give low values",0.0604 (active)
same,normalized growth,"locus YPL078C, strain atp4, hits give low values",0.0629 (active)
same,normalized growth,"locus YPL106C, strain sse1, hits give low values",0.0945 (active)
same,normalized growth,"locus YPL240C, strain hsp82, hits give low values",0.0568 (active)
same,normalized growth,"locus YPL256C, strain CLN2, hits give low values",0.133 (active)
Clc1ccc(C(c2ccc(Cl)cc2)n2cc[n+](CC(OCc3ccc(Cl)cc3Cl)c3ccc(Cl)cc3Cl)c2)cc1 (stereo unspecified),normalized growth,[2],0.071 (active)
same,normalized growth,[3],0.0506 (active)
same,normalized growth,[4],0.0687 (active)
same,normalized growth,[5],1.01
same,normalized growth,[6],0.0555 (active)
same,normalized growth,"locus YJR075W, strain HOC1, hits give low values",0.0686 (active)
same,normalized growth,[8],0.0652 (active)
same,normalized growth,[9],0.0668 (active)
same,normalized growth,[10],0.0718 (active)
same,normalized growth,[11],0.0691 (active)
same,normalized growth,[12],0.0706 (active)
